Experiment in all cases: peptide microarray binding signal (635 nm), min-max normalized on array (fraction of array maximum); higher = stronger binding
What all share (details): peptide region: H3 11-23

The target in experiment [1] is T1, HaloTag-ATRX ADD domain (163-292).
T1 chain: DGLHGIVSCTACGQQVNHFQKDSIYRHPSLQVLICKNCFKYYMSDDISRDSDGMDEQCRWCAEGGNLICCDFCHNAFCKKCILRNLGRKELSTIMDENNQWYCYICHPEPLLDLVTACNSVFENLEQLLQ
In outline:
(§1)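 Triplicate spots of histone 13-mer peptide–cellulose conjugates with a Cy3 tracer were printed on nitrocellulose and probed for 1 h at 4°C with biotin-labelled HaloTag reader fusions (10 nM to 1 μM) plus streptavidin-Alexa Fluor 647 or rabbit histone antibodies (1:10,000 to 1:2,000) plus anti-rabbit Alexa 647. An Axon GenePix 4000B read the 635 nm channel. Binding signal is the spot-triplicate mean intensity after min-max scaling within each library.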

The target of experiment [2] is HaloTag-ING2 PHD (mouse Ing2 200-280). In outline:
as §1

The target of experiment [3] is anti-H3K4me3 antibody ab8580. In outline: as §1
The target of experiment [4] is anti-H3K9me3 antibody ab8898. In outline:
as §1

Where [5] appears, read: peptide modifications: H3R17cit H3K18me3, binder concentration: 1:2,000 dilution.
Setting [6] is: peptide modifications: H3R17cit H3K18me3, binder concentration: 1:10,000 dilution.
Setting [7] is: peptide modifications: H3K18ac, binder concentration: 1:2,000 dilution.
[8] abbreviates: peptide modifications: H3K18ac, binder concentration: 1:10,000 dilution.
The mark [9] stands for this setting: peptide modifications: H3K14me3 H3R17me1, binder concentration: 1:2,000 dilution.
Where [10] appears, read: peptide modifications: H3K14me3 H3R17me1, binder concentration: 1:10,000 dilution.
[11] abbreviates: peptide modifications: H3R17me1, binder concentration: 1:2,000 dilution.
The mark [12] stands for this setting: peptide modifications: H3R17me1, binder concentration: 1:10,000 dilution.
The mark [13] stands for this setting: peptide modifications: H3R17cit, binder concentration: 1:2,000 dilution.
The mark [14] stands for this setting: peptide modifications: H3R17cit, binder concentration: 1:10,000 dilution.
Setting [15] is: peptide modifications: H3K14me3 H3R17me2a, binder concentration: 1:2,000 dilution.
The mark [16] stands for this setting: peptide modifications: H3K14me3 H3R17me2a, binder concentration: 1:10,000 dilution.
The mark [17] stands for this setting: peptide modifications: H3K18me3, binder concentration: 1:2,000 dilution.
[18] abbreviates: peptide modifications: H3K18me3, binder concentration: 1:10,000 dilution.
Where [19] appears, read: peptide modifications: H3K14me3 H3R17cit, binder concentration: 1:2,000 dilution.
The mark [20] stands for this setting: peptide modifications: H3K14me3 H3R17cit, binder concentration: 1:10,000 dilution.
The mark [21] stands for this setting: peptide modifications: H3R17me1 H3K18me1, binder concentration: 1:2,000 dilution.
[22] abbreviates: peptide modifications: H3R17me1 H3K18me1, binder concentration: 1:10,000 dilution.
The mark [23] stands for this setting: peptide modifications: H3K14me3 H3K18me3, binder concentration: 1:2,000 dilution.
Setting [24] is: peptide modifications: H3K14me3 H3K18me3, binder concentration: 1:10,000 dilution.

The record followed here is the supplement of paper PMC4022240.

± gives the standard deviation.

With TGGKAPRKQLATK [H3 11-23 T G G K A P Rcit Kme3 Q L A T K], the “peptide microarray binding signal” value in experiment [1] (peptide modifications: H3R17cit H3K18me3, binder concentration: 50 nM) was found to be 0.00592 ± 0.00019; in experiment [1] (peptide modifications: H3R17cit H3K18me3, binder concentration: 500 nM), 0.012 ± 0.00018; in experiment [2] (peptide modifications: H3R17cit H3K18me3, binder concentration: 10 nM), 0.0112 ± 0.0014; in experiment [2] (peptide modifications: H3R17cit H3K18me3, binder concentration: 100 nM) it was 0.0317 ± 0.0063; in experiment [3] (setting [5]), 0.728 ± 0.052; in experiment [3] (setting [6]) it was 0.45 ± 0.036. The “peptide microarray binding signal” value in experiment [4] (setting [5]) amounted to 0.0249 ± 0.0032; in experiment [4] (setting [6]), 0.0125 ± 0.0016.

Take TGGKAPRKQLATK [H3 11-23 T G G K A P R Kac Q L A T K]: the “peptide microarray binding signal” value in experiment [1] (peptide modifications: H3K18ac, binder concentration: 50 nM) was 0.00715 ± 0.00076; in experiment [1] (peptide modifications: H3K18ac, binder concentration: 500 nM) it was 0.023 ± 0.014; in experiment [2] (peptide modifications: H3K18ac, binder concentration: 10 nM), 0.0127 ± 0.0019; in experiment [2] (peptide modifications: H3K18ac, binder concentration: 100 nM), 0.0351 ± 0.016; in experiment [3] (setting [7]), 0.00259 ± 0.002; in experiment [3] (setting [8]) it was 0.00462 ± 0.00058. In addition, the “peptide microarray binding signal” value was 0.00184 ± 8.2e-05 in experiment [4] (setting [7]) and 0.00173 ± 8.8e-05 in experiment [4] (setting [8]).

For the molecule TGGKAPRKQLATK [H3 11-23 T G G Kme3 A P Rme K Q L A T K], the “peptide microarray binding signal” value in experiment [1] (peptide modifications: H3K14me3 H3R17me1, binder concentration: 50 nM) is 0.0176 ± 0.0022; in experiment [1] (peptide modifications: H3K14me3 H3R17me1, binder concentration: 500 nM), 0.0147 ± 0.00081; in experiment [2] (peptide modifications: H3K14me3 H3R17me1, binder concentration: 10 nM), 0.00609 ± 0.00015; in experiment [2] (peptide modifications: H3K14me3 H3R17me1, binder concentration: 100 nM) it was 0.00772 ± 0.00033; in experiment [3] (setting [9]) it was 0.00823 ± 0.00055; in experiment [3] (setting [10]), 0.00502 ± 0.00025. Further, the “peptide microarray binding signal” value in experiment [4] (setting [9]) came out at 0.0269 ± 0.0047; in experiment [4] (setting [10]), 0.0115 ± 0.00069.

As for TGGKAPRKQLATK [H3 11-23 T G G K A P Rme K Q L A T K], the “peptide microarray binding signal” value in experiment [1] (peptide modifications: H3R17me1, binder concentration: 50 nM) worked out at 0.0101 ± 0.00079; in experiment [1] (peptide modifications: H3R17me1, binder concentration: 500 nM) it was 0.0274 ± 0.0035; in experiment [2] (peptide modifications: H3R17me1, binder concentration: 10 nM), 0.00877 ± 0.0015; in experiment [2] (peptide modifications: H3R17me1, binder concentration: 100 nM) it was 0.0348 ± 0.0049; in experiment [3] (setting [11]) it was 0.00176 ± 7.5e-05; in experiment [3] (setting [12]), 0.00103 ± 2.1e-05. Moreover, the results for the “peptide microarray binding signal” value in experiment [4] (setting [11]) and in experiment [4] (setting [12]) were 0.00326 ± 7.1e-05 and 0.00265 ± 0.00014, respectively.

In the case of TGGKAPRKQLATK [H3 11-23 T G G K A P Rcit K Q L A T K], the “peptide microarray binding signal” value was determined as 0.00364 ± 6.7e-05 in experiment [1] (peptide modifications: H3R17cit, binder concentration: 50 nM); 0.0192 ± 0.00046 in experiment [1] (peptide modifications: H3R17cit, binder concentration: 500 nM); 0.00794 ± 0.00039 in experiment [2] (peptide modifications: H3R17cit, binder concentration: 10 nM); 0.0168 ± 0.0043 in experiment [2] (peptide modifications: H3R17cit, binder concentration: 100 nM); 0.000302 ± 4.1e-05 in experiment [3] (setting [13]); 0.00148 ± 0.00015 in experiment [3] (setting [14]). The “peptide microarray binding signal” value in experiment [4] (setting [13]) was 0.00122 ± 4.2e-05; in experiment [4] (setting [14]) it was 0.0015 ± 6.7e-05.

With TGGKAPRKQLATK [H3 11-23 T G G Kme3 A P Rme2a K Q L A T K], the “peptide microarray binding signal” value in experiment [1] (peptide modifications: H3K14me3 H3R17me2a, binder concentration: 50 nM) was 0.0192 ± 0.0025; in experiment [1] (peptide modifications: H3K14me3 H3R17me2a, binder concentration: 500 nM), 0.027 ± 0.0031; in experiment [2] (peptide modifications: H3K14me3 H3R17me2a, binder concentration: 10 nM), 0.0158 ± 0.0011; in experiment [2] (peptide modifications: H3K14me3 H3R17me2a, binder concentration: 100 nM) it was 0.0298 ± 0.0018; in experiment [3] (setting [15]) it was 0.0582 ± 0.0093; in experiment [3] (setting [16]), 0.0419 ± 0.0073. Moreover, the “peptide microarray binding signal” value in experiment [4] (setting [15]) was determined as 0.133 ± 0.0046; in experiment [4] (setting [16]) it was 0.0547 ± 0.0033.

Take TGGKAPRKQLATK [H3 11-23 T G G K A P R Kme3 Q L A T K]: the “peptide microarray binding signal” value in experiment [1] (peptide modifications: H3K18me3, binder concentration: 50 nM) is 0.0107 ± 0.00077; in experiment [1] (peptide modifications: H3K18me3, binder concentration: 500 nM) it was 0.0257 ± 0.0005; in experiment [2] (peptide modifications: H3K18me3, binder concentration: 10 nM), 0.00937 ± 0.00052; in experiment [2] (peptide modifications: H3K18me3, binder concentration: 100 nM), 0.0178 ± 0.0018; in experiment [3] (setting [17]) it was 0.257 ± 0.035; in experiment [3] (setting [18]) it was 0.263 ± 0.14. Further, the “peptide microarray binding signal” value in experiment [4] (setting [17]) came out at 0.0698 ± 0.0096; in experiment [4] (setting [18]), 0.0292 ± 0.0022.

Take TGGKAPRKQLATK [H3 11-23 T G G Kme3 A P Rcit K Q L A T K]: the “peptide microarray binding signal” value in experiment [1] (peptide modifications: H3K14me3 H3R17cit, binder concentration: 50 nM) was 0.00273 ± 3.1e-05; in experiment [1] (peptide modifications: H3K14me3 H3R17cit, binder concentration: 500 nM) it was 0.003095 ± 2.4e-05; in experiment [2] (peptide modifications: H3K14me3 H3R17cit, binder concentration: 10 nM) it was 0.00603 ± 0.00019; in experiment [2] (peptide modifications: H3K14me3 H3R17cit, binder concentration: 100 nM) it was 0.00709 ± 0.00015; in experiment [3] (setting [19]), 0.00325 ± 7.6e-05; in experiment [3] (setting [20]), 0.00257 ± 6e-05. In addition, the “peptide microarray binding signal” value worked out at 0.00877 ± 0.0011 in experiment [4] (setting [19]) and 0.00519 ± 0.00016 in experiment [4] (setting [20]).

As for TGGKAPRKQLATK [H3 11-23 T G G K A P Rme Kme Q L A T K], the “peptide microarray binding signal” value in experiment [1] (peptide modifications: H3R17me1 H3K18me1, binder concentration: 50 nM) came out at 0.009 ± 0.00036; in experiment [1] (peptide modifications: H3R17me1 H3K18me1, binder concentration: 500 nM), 0.018 ± 0.0028; in experiment [2] (peptide modifications: H3R17me1 H3K18me1, binder concentration: 10 nM), 0.0114 ± 0.001; in experiment [2] (peptide modifications: H3R17me1 H3K18me1, binder concentration: 100 nM) it was 0.0208 ± 0.0062; in experiment [3] (setting [21]) it was 0.00808 ± 0.0017; in experiment [3] (setting [22]) it was 0.00622 ± 0.0014. Further, the figures for the “peptide microarray binding signal” value in experiment [4] (setting [21]) and in experiment [4] (setting [22]) were 0.0021 ± 0.00037 and 0.00161 ± 4.1e-05, respectively.

On to TGGKAPRKQLATK [H3 11-23 T G G Kme3 A P R Kme3 Q L A T K], for which the “peptide microarray binding signal” value is 0.00652 ± 5.7e-05 in experiment [1] (peptide modifications: H3K14me3 H3K18me3, binder concentration: 50 nM); 0.00876 ± 0.00042 in experiment [1] (peptide modifications: H3K14me3 H3K18me3, binder concentration: 500 nM); 0.00865 ± 0.0015 in experiment [2] (peptide modifications: H3K14me3 H3K18me3, binder concentration: 10 nM); 0.0149 ± 0.0019 in experiment [2] (peptide modifications: H3K14me3 H3K18me3, binder concentration: 100 nM); 0.45 ± 0.069 in experiment [3] (setting [23]); 0.408 ± 0.048 in experiment [3] (setting [24]). Also, the “peptide microarray binding signal” value was 0.18 ± 0.013 in experiment [4] (setting [23]) and 0.0505 ± 0.0048 in experiment [4] (setting [24]).
